From PubChem BioAssay AID1159580 (chemical genetic matrix, 2015)
Several values for one entry are separate records, joined by “and”; a condition that tells them apart may be missing. Equal entries are not always repeated. Out of some 5,500 compounds screened, about 2,000 (36%) were called active. Inconclusive results (about 18%) are left out. Rule as the data show it: active = normalized growth mostly below about 0.91 (no sharp cut-off); inconclusive = no clear call, values can overlap the other calls; inactive = mostly above about 0.92. Some of the results follow.

Assay: chemical genetic growth profiling, strain panel (AID 1159580);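 also: tested at 20 µM; growth read once vehicle control cultures reached saturation at 30 °C; 1 = growth at the plate median or of vehicle wells; lower values mean less growth of the strain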
Settings: S. cerevisiae deletion strains, growth OD

Measured: normalized growth

COc1cc([C@@H]2c3cc4c(cc3[C@H](OC(C)=O)[C@H]3COC(=O)[C@H]23)OCO4)cc(OC)c1OC
inactive: locus YAL021C, strain ccr4, stronger effect = lower value 0.992 | locus YAL026C, strain drs2, stronger effect = lower value 1.01 | locus YAL030W, strain snc1, stronger effect = lower value 0.999 | locus YBL061C, strain skt5, stronger effect = lower value 1.01 | locus YBR009C, strain hhf1, stronger effect = lower value 1.01 | locus YBR021W, strain FUR4, stronger effect = lower value 0.956 | locus YBR023C, strain chs3, stronger effect = lower value 1 | locus YBR171W, strain sec66, stronger effect = lower value 1.02 | locus YBR229C, strain ROT2, stronger effect = lower value 0.99 | locus YBR231C, strain swc5, stronger effect = lower value 1 | locus YBR279W, strain paf1, stronger effect = lower value 0.976 | locus YCL011C, strain gbp2, stronger effect = lower value 1 | locus YCL016C, strain dcc1, stronger effect = lower value 1.01 | locus YCL029C, strain bik1, stronger effect = lower value 0.986 | locus YCL061C, strain MRC1, stronger effect = lower value 1.01 | locus YCL069W, strain vba3, stronger effect = lower value 0.999 | locus YCR088W, strain abp1, stronger effect = lower value 1.01 | locus YDL005C, strain med2, stronger effect = lower value 1.01 | locus YDL035C, strain GPR1, stronger effect = lower value 1.02 | locus YDL040C, strain nat1, stronger effect = lower value 0.996 | locus YDL074C, strain BRE1, stronger effect = lower value 0.991 | locus YDL101C, strain DUN1, stronger effect = lower value 0.998 | locus YDL134C, strain PPH21, stronger effect = lower value 1.03 | locus YDL185W, strain tfp1, stronger effect = lower value 0.983 | locus YDL192W, strain arf1, stronger effect = lower value 1.01 | locus YDR001C, strain nth1, stronger effect = lower value 0.999 | locus YDR069C, strain doa4, stronger effect = lower value 1.02 | locus YDR101C, strain arx1, stronger effect = lower value 0.996 | locus YDR137W, strain rgp1, stronger effect = lower value 0.884 | locus YDR159W, strain sac3, stronger effect = lower value 1.01 | locus YDR162C, strain NBP2, stronger effect = lower value 1.02 | locus YDR195W, strain ref2 1 | locus YDR297W, strain sur2, stronger effect = lower value 0.998 | locus YDR318W, strain mcm21, stronger effect = lower value 0.987 | locus YDR334W, strain swr1, stronger effect = lower value 1.01 | locus YDR335W, strain msn5, stronger effect = lower value 0.998 | locus YDR388W, stronger effect = lower value 0.98 | locus YDR392W, strain spt3, stronger effect = lower value 1.01 | locus YDR502C, strain sam2, stronger effect = lower value 0.989 | locus YEL003W, strain gim4, stronger effect = lower value 1.01 | locus YEL037C, strain rad23, stronger effect = lower value 1 | locus YEL061C, strain CIN8 (second series), stronger effect = lower value 0.996 | locus YEL061C, strain CIN8, stronger effect = lower value 1 | locus YER015W, strain faa2, stronger effect = lower value 1.02 | locus YER016W, strain bim1, stronger effect = lower value 1 | locus YER110C, stronger effect = lower value 0.96 | locus YER111C, strain swi4, stronger effect = lower value 1.01 | locus YER155C, strain BEM2 (second series), stronger effect = lower value 1.04 | locus YER155C, strain BEM2, stronger effect = lower value 0.983 | locus YER167W, strain BCK2, stronger effect = lower value 0.998 | locus YFR010W, strain ubp6, stronger effect = lower value 1 | locus YGL078C, strain dbp3, stronger effect = lower value 0.971 | locus YGL086W, strain mad1, stronger effect = lower value 0.997 | locus YGL167C, strain pmr1, stronger effect = lower value 1.02 | locus YGL173C, strain kem1, stronger effect = lower value 1.01 | locus YGL227W, strain vid30, stronger effect = lower value 1 | locus YGL240W, strain doc1, stronger effect = lower value 1.01 | locus YGL248W, strain PDE1, stronger effect = lower value 0.996 | locus YGL253W, strain hxk2, stronger effect = lower value 1.01 | locus YGR135W, strain pre9, stronger effect = lower value 0.986 | locus YGR252W, strain gcn5, stronger effect = lower value 0.983 | locus YHR013C, strain ard1, stronger effect = lower value 0.988 | locus YHR027C, strain rpn1, stronger effect = lower value 1 | locus YHR030C, strain SLT2, stronger effect = lower value 0.996 and 0.987 | locus YHR079C, strain IRE1 (second series), stronger effect = lower value 0.988 | locus YHR079C, strain IRE1, stronger effect = lower value 0.98 | locus YHR094C, strain hxt1, stronger effect = lower value 0.973 | locus YHR129C, strain ARP1, stronger effect = lower value 1 | locus YHR142W, strain chs7, stronger effect = lower value 0.996 | locus YHR200W, strain rpn10, stronger effect = lower value 0.988 | locus YIL066C, strain RNR3, stronger effect = lower value 1.01 | locus YIL073C, strain SPO22, stronger effect = lower value 0.98 | locus YIL125W, strain kgd1, stronger effect = lower value 0.987 | locus YIR030C, strain dcg1, stronger effect = lower value 0.974 | locus YJL092W, strain hpr5, stronger effect = lower value 1.01 | locus YJL095W, strain BCK1 (second series), stronger effect = lower value 1 | locus YJL095W, strain BCK1, stronger effect = lower value 1.01 and 1.04 | locus YJL115W, strain asf1, stronger effect = lower value 1.01 | locus YJL129C, strain trk1, stronger effect = lower value 1 | locus YJL134W, strain LCB3, stronger effect = lower value 0.993 | locus YJL154C, strain vps35, stronger effect = lower value 1.01 | locus YJL164C, strain tpk1, stronger effect = lower value 1.01 | locus YJL166W, strain qcr8, stronger effect = lower value 0.995 | locus YJL168C, strain set2, stronger effect = lower value 0.977 | locus YJL187C, strain SWE1 (second series), stronger effect = lower value 1 | locus YJL187C, strain SWE1, stronger effect = lower value 0.99 | locus YJR043C, strain POL32, stronger effect = lower value 1.03
